The test system of assay [1] is HaCat. The assay is described as follows: Cytotoxic Profiling of Annotated Libraries Using Quantitative High-Throughput Screening (AID 1296008). The following applies: Five cell lines viability, CellTiter-Glo ATP luminescence, 48-72 h; max response: stronger effect = lower value. The procedure, abridged:
(§1)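 Cytotoxicity was measured as CellTiter-Glo ATP luminescence, read after 10 min at room temperature. Compound treatment of the cells lasted 48 or 72 hr at 37 degrees Celsius in a qHTS format.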
On the technique in general: Cellular ATP, detected with luciferase, serves as a proxy for viable cell number.

The test system of a further assay is KB-3-1. Described as above. The following applies: Five cell lines viability, CellTiter-Glo ATP luminescence, 48-72 h; max response: stronger effect = lower value. The procedure, abridged:
as §1

In another assay the test system is NIH3T3. Described as above. The following applies: Five cell lines viability, CellTiter-Glo ATP luminescence, 48-72 h; max response: stronger effect = lower value. The essentials:
as §1

Assay [2] concerns HACAT. Put plainly: qHTS assay to identify novel small-molecules to repurpose for Merkel cell carcinoma treatment (AID 1296009). The conditions noted are these: MCC and control cell lines, CellTiter-Glo viability, 72 h; at 44.8 µM (top of the series) unless noted. The procedure, abridged: (§2)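 72 hr, 37 degree celsius; NPC 8-pt / MIPE 11-pt dose response; compound pinned in DMSO; CellTiter-Glo, 10 min RT, luminescence; normalized to no-cell and DMSO controls.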
(In general: Quantitative high-throughput screening tests each substance at several concentrations.)

The next assay has as its system MCC-13. The description is as above. The following applies: MCC and control cell lines, CellTiter-Glo viability, 72 h; series mostly up to 46 µM. The essentials:
as §2

For the next assay, the system named is MCC-26. The assay is described as above. The following applies: MCC and control cell lines, CellTiter-Glo viability, 72 h; series mostly up to 46 µM. The essentials: as §2
In another assay the test system is MKL-1. Described as above. The following applies: MCC and control cell lines, CellTiter-Glo viability, 72 h; series mostly up to 46 µM. The procedure, abridged: as §2
The next assay deals with MKL-2. The assay is described as above. The following applies: MCC and control cell lines, CellTiter-Glo viability, 72 h; series mostly up to 46 µM. The procedure, abridged: as §2
The next assay has as its system HEK293. Put plainly: Cytotoxic Profiling of Annotated Libraries Using Quantitative High-Throughput Screening (AID 1296008). The conditions noted are these: Five cell lines viability, CellTiter-Glo ATP luminescence, 48-72 h; max response: stronger effect = lower value. The essentials: as §1

“And” between values parts separate entries of the source, which are not always exact repeats. Equal values may be shown once. Records with an inconclusive call do not appear. A structure can be active in one record and inactive in another. The source made the active and inactive calls. The call rests on the fitted dose curve; in most records, active means well fitted inhibition curve with a large enough effect; inconclusive means small, poorly fitted or top-dose-only effect; inactive means flat fitted curve, though single readings scatter.
Further: nearly all actives have a fitted effect of over 60% in size.
On the % scale 0 is the no-effect control and ±100 the full control effect; potency means the concentration at half of the fitted maximal effect.

As to `Cc1ccc(N(CC2=NCCN2)c2cccc(O)c2)cc1`, the max response was 1.48% (inactive) in the assay on HaCat [1]; 5.53% (inactive) and -7.75% (inactive) in the assay with KB-3-1; -17.8% (inactive) and -24.2% (inactive) in the assay with NIH3T3. Moreover, the call with HaCat [1] and in the assay with HACAT [2] was inactive. In addition, the Potency entry in the assay with MCC-13, with MCC-26, in the assay on MKL-1 and in the assay with MKL-2 was “inactive” throughout.
Consider `S=C(NCc1ccc2c(c1)OCO2)N1CCN(c2ncnc3c2oc2ccccc23)CC1`, for which the Potency in the assay on HEK293 was 340 nM (active) and 4.11 µM (active). For the same compound, the max response is -0.756% (inactive) and -9.04% (inactive) in the assay with HaCat [1]; -27.2% (inactive) with NIH3T3. The Potency entry with MCC-13 and in the assay on MCC-26 was “inactive” in each case.
In the case of `O=C1[C@H](Cc2ccc(O)cc2)N2C(=O)CCN(C(=O)NCc3ccccc3)[C@H]2CN1Cc1cccc2ccccc12`, the Potency in the assay on HEK293 is 2.09 µM (active); in the assay on HaCat [1], 2.96 µM (active); with KB-3-1, 16.6 µM (active); in the assay on MKL-1 it was 14.8 µM (active). In the assay with MCC-26, the Potency result is “inactive”.
With `COc1ccc(COc2cc3oc(=O)c4cc(C(C)O)ccc4c3cc2OC)cc1` (stereo not drawn), the Potency in the assay with HEK293 was 14.8 µM (active). In addition, the compound was called inactive in the assay on HaCat [1] and in the assay with HACAT [2]. Moreover, the Potency entry in the assay on MCC-13, with MKL-1 and in the assay on MKL-2 was “inactive” throughout.
In the case of `Oc1cccc(-c2nc(N3CCOCC3)c3oc4ncccc4c3n2)c1`, the Potency in the assay on HEK293 is 0.171 µM (active); with NIH3T3, 0.762 µM (active).
`Cc1cc(Nc2nc(N[C@@H](C)c3ncc(F)cn3)ncc2Cl)n[nH]1`: the Potency in the assay with HEK293 was 7.31 µM (active); in the assay with HaCat [1], 6.51 µM (active); with NIH3T3, 8.2 µM (active). Also, the Potency entry in the assay on MCC-13 and in the assay with MCC-26 was “inactive” each time.
As to `C[C@@H]1CN(Cc2ccc(F)cc2)[C@@H](C)CN1C(=O)c1cc2c(C(=O)C(=O)N(C)C)cn(C)c2cc1Cl`, the max response is -4.64% (inactive) in the assay on HaCat [1]; 6.97% (inactive) and -3.16% (inactive) in the assay with KB-3-1; 1.1% (inactive) in the assay on NIH3T3. The result in the assay with HaCat [1], with NIH3T3 and with HACAT [2] was inactive. The Potency result with MCC-13, in the assay on MCC-26, with MKL-1 and in the assay on MKL-2 was “inactive” each time.
For `Nc1nc2ccc(OC(F)(F)F)cc2s1`, the results for the max response with HaCat [1], in the assay with KB-3-1 and with NIH3T3 were -58.3% (inactive), -6.76% (inactive) and -3.98% (inactive), respectively. In addition, the result in the assay with HaCat [1] and in the assay with HACAT [2] was inactive. For the same compound, the Potency result in the assay on MCC-13, with MCC-26, with MKL-1 and in the assay on MKL-2 was “inactive” each time.
On to `CCc1cc(Nc2nccc(-c3c(-c4ccc(OC)c(C(=O)Nc5c(F)cccc5F)c4)nc4ccccn34)n2)c(OC)cc1N1CCC(N2CCN(S(C)(=O)=O)CC2)CC1`, for which the result in the assay on HaCat [1] and with HACAT [2] was inactive. In addition, the max response with KB-3-1 was 5.37% (inactive) and -9.54% (inactive); in the assay on NIH3T3 it was -25.3% (inactive). Besides, the Potency entry with MCC-13, with MCC-26 and in the assay with MKL-1 was “inactive” throughout.
Consider `COCC(=O)NCC=Cc1ccc2ncnc(Nc3ccc(Oc4ccc(C)nc4)c(C)c3)c2c1`, for which the Potency in the assay on HEK293 was 13.2 µM (active). Moreover, in the assay with NIH3T3, the max response was -10.3% (inactive). Further, the Potency entry with MKL-1 is “inactive”.
`O=C(Nc1cccnc1)N1CCC(Cc2cccc(Oc3ccc(C(F)(F)F)cn3)c2)CC1`: the Potency is 10.5 µM (active) and 8.2 µM (active) in the assay with HEK293; 16.6 µM (active) in the assay on MKL-2. In addition, the max response in the assay with HaCat [1] is -12.8% (inactive). In the assay with MCC-26, the Potency result is “inactive”.
On to `COc1ccc(-c2ccc3c(N4CCOC[C@H]4C)nc(N4CCOC[C@H]4C)nc3n2)cc1CO`, for which the Potency in the assay on HEK293 is 0.0166 µM (active); in the assay with KB-3-1, 0.0118 µM (active); with NIH3T3, 0.0662 µM (active).
`Clc1ccc(Nc2nnc(Cc3ccncc3)c3ccccc23)cc1`: the max response with HaCat [1] was -5.86% (inactive); in the assay on KB-3-1, -8.03% (inactive) and 60.3% (inactive); in the assay on NIH3T3, -1.18% (inactive) and -1.64% (inactive). Also, the compound was called inactive in the assay on HaCat [1] and with HACAT [2]. In addition, the Potency entry with MCC-13 and with MCC-26 was “inactive” each time. The Potency entry with MKL-2 is “inactive and 13.3 µM (active)”.
For `COc1ccc(-c2ccc3c(N4CCOCC4)nc(N4C[C@@H](C)O[C@@H](C)C4)nc3n2)cc1CO`, the Potency was 0.662 µM (active) with HEK293, 1.66 µM (active) with KB-3-1 and 3.72 µM (active) in the assay with NIH3T3. Further, the Potency entry in the assay with MKL-1 was “inactive”.
As for `N#CC[C@H](C1CCCC1)n1cc(-c2ncnc3[nH]ccc23)cn1`, the max response in the assay on HaCat [1] is 0.777% (inactive). The result in the assay on HaCat [1] and in the assay with HACAT [2] was inactive. The Potency result in the assay with MCC-13, in the assay with MKL-1 and with MKL-2 was “inactive” each time.
Regarding `Cc1cc2c(C(C)C)c(O)c(O)c(C=O)c2c(O)c1-c1c(C)cc2c(C(C)C)c(O)c(O)c(C=O)c2c1O`, the Potency was 23.5 µM (active) in the assay on HEK293, 9.35 µM (active) in the assay on KB-3-1 and 13.3 µM (active) with MKL-1. Further, the Potency entry with MCC-13 and in the assay on MCC-26 was “inactive” each time.
Regarding `COc1ccc(C2=N[C@H](c3ccc(Cl)cc3)[C@H](c3ccc(Cl)cc3)N2C(=O)N2CCNC(=O)C2)c(OC(C)C)c1`, the Potency in the assay with HEK293 was 11.8 µM (active); with MKL-1, 9.35 µM (active). Further, in the assay on MCC-13, the Potency entry is “inactive”.
As to `Cc1ccccc1C(OCCN(C)C)c1ccccc1` (stereo not drawn), the max response with HaCat [1] is -11.7% (inactive); in the assay with KB-3-1, 4.24% (inactive) and -3.9% (inactive); in the assay with NIH3T3, -2.58% (inactive) and 4.52% (inactive). Besides, the call in the assay on HaCat [1], in the assay with KB-3-1 and in the assay on HACAT [2] was inactive. Moreover, the Potency result with MCC-13, with MKL-1 and in the assay with MKL-2 was “inactive” in each case.

(Values after PubChem BioAssay (NCATS).)
